High-throughput results (PubChem)
Vc quorum ag: induces V. cholerae light production without autoinducers. 350,000 compounds, 0.16% hits. AID 588436. V. cholerae BH1578 lux reporter, luminescence, 6 h. activation, % at 18.7 µM; in the data active means activation mostly above about 9.7%, no sharp cut-off
BioA inh: BioA (M. tuberculosis) enzyme inhibition; 360,000 compounds, 0.096% hits; AID 602481; purified M. tuberculosis BioA enzyme, plate reader; inhibition, % at 9.99 µM; in the data active means inhibition above about 40%
GDH-TPI counter-1: GDH-TPI coupled enzyme inhibition counter-screen; GDH-TPI coupled enzyme counterscreen, NADH absorbance; inhibition, % at 4.8 µM; 360,000 compounds, 1.2% hits; in the data active means inhibition above about 30%;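 further: 0% = DMSO wells and 100% = wells lacking the enzyme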
Mtb FBA inh: Mtb fructose-bisphosphate aldolase inhibition; inhibition, % at 1 µM; P9WQA3; 360,000 compounds, 2.3% hits; purified M. tuberculosis FBA, fluorescence read-out;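 further: 0% = vehicle and 100% = reference inhibitor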
Target sequence (P9WQA3 whole entry, looked up): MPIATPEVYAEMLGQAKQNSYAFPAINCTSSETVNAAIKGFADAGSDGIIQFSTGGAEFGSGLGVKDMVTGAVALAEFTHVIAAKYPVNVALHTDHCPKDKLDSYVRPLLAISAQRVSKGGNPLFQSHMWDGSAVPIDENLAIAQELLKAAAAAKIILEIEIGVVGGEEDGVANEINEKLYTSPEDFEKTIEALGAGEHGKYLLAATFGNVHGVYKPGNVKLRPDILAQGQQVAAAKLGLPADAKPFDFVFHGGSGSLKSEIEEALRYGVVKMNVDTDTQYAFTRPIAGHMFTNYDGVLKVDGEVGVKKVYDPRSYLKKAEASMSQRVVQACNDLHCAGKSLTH
Mtb FBA inh conf: confirmation of M. tuberculosis fructose-bisphosphate aldolase inhibitors | shares compounds with Mtb FBA inh | purified M. tuberculosis FBA, fluorescence read-out | inhibition, % at 1 µM | 5,600 compounds, 78% hits;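 further: 0% = vehicle wells and 100% = reference inhibitor wells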
GDH-TPI counter-2: inhibits GDH-TPI coupling enzymes, flagging Mtb FBA hits; shares compounds with Mtb FBA inh; GDH-TPI coupled enzyme counterscreen, fluorescence; inhibition, % at 1 µM; 5,600 compounds, 81% hits; AID 652141; in the data active means inhibition above about 10%
GDH-TPI dose: counter-screen for M. tuberculosis FBA inhibitors: GDH-TPI dose response; shares compounds with Mtb FBA inh; GDH-TPI coupled enzyme assay, fluorescence, artifact counterscreen; IC50, µM; 170 compounds, 79% hits; call rule not given here
* = called active by the depositor; i = inactive; · = no result given; + = active, no number. Only some compounds are listed: those with a hit (about 3% of all), similar ones and a draw of the others. Unless noted, no stated cut-off is given here; in the data, active means inhibition above about 27%; inactive means the rest.

SMILES | Vc quorum ag | BioA inh | GDH-TPI counter-1 | Mtb FBA inh | Mtb FBA inh conf | GDH-TPI counter-2 | others
Cc1noc(C)c1S(=O)(=O)Nc1ccc2c(c1)C(=O)N([C@@H](C)CO)C[C@@H](C)[C@@H](CN(C)C)OCCCC[C@@H](C)O2 | · | -3 | · | · | · | ·
CCN(CC)CCN(Cc1cc2cc3c(cc2[nH]c1=O)OCO3)C(=S)NC | i | 0 | 23 | 102* | 64* | 55*
CCN(CC(=O)Nc1ccc2c(c1)OCCO2)S(=O)(=O)c1ccc(C)cc1 | -1 | -10 | 4 | -3 | · | ·
C[C@@H]1CN([C@@H](C)CO)C(=O)Cc2cc(NC(=O)c3ccncc3)ccc2O[C@@H]1CN(C)C(=O)NC1CCCCC1 | · | 0 | · | · | · | ·
Cc1ccc2c(CN3CC(C)CC(C)C3)cc(=O)oc2c1 (stereo unspecified) | -1 | -8 | 6 | 0 | · | ·
COc1ccc(NC(=O)N(C)C[C@@H]2OCCCC[C@H](C)Oc3ccc(NC(=O)NC4CCCCC4)cc3C(=O)N([C@H](C)CO)C[C@@H]2C)cc1 | · | -2 | · | · | · | ·
O=S(=O)(Nc1ccc2oc(-c3ccccc3)nc2c1)c1ccccc1 | -7 | 1 | 4 | 50* | 141* | 112*
Nc1ccc2nc3n(c(=O)c2c1)CCC3 | 0 | 0 | 9 | 110* | 4 | 1
O=C(CN1CCOCC1)NCC[C@H]1CC[C@H](NC(=O)Nc2ccc(F)cc2)[C@@H](CO)O1 | · | 4 | · | · | · | ·
Cc1cc2nn(-c3ccc(F)cc3)nc2cc1N | 0 | -3 | 46* | 54* | 179* | 136*
Cc1cc(/C=C2/C(=O)NC(=O)N(C)C2=O)c(C)n1-c1ccccc1 | 0 | 8 | 4 | -2 | · | ·
CC(C)NC(=S)N/N=C/c1ccc(C(C)(C)C)cc1 | i | 2 | 9 | -4 | · | ·
CC(C)NC(=O)N1C[C@H]2[C@@H](c3ccccc31)[C@@H](CO)N2Cc1ccccc1 | · | 2 | · | · | · | ·
CCOC(=O)C1CCCN(C(=O)CCC(=O)Nc2ccc3nc(N4CCOCC4)cc(C)c3c2)C1 (stereo unspecified) | 0 | · | 12 | 67* | 89* | 69*
CC1Nc2ccccc2C(=O)N1NS(C)(=O)=O (stereo unspecified) | -1 | · | 10 | 50* | 74* | 61*
O=C(Nc1ccc2c(c1)[C@H]1C[C@@H](CC(=O)N3CCCCC3)O[C@@H](CO)[C@H]1O2)C1CCC1 | · | -1 | · | · | · | ·
O=c1c2ccccc2nc2c3ccccc3c(NCCO)nn12 | 0 | -2 | 8 | 33* | + | +
COCCN1CCn2c(nc3cc(NC(C)=O)ccc32)C1 | i | 2 | 3 | 30* | 7 | 4
O=C(NCCN1CCOCC1)c1cc(-c2ccccc2Cl)nc2ccccc12 | i | 0 | 6 | -1 | · | ·
Cc1ccc2nc(-c3ccc(NC(=O)CN4CCN(C(=O)c5ccco5)CC4)cc3)sc2c1 | 0 | 0 | 24 | 46* | + | +
CC(=O)c1sc(Nc2ccccc2)nc1C | · | 4 | · | 5 | · | ·
Cc1ccc(/C=N/NC(=O)CNC(=O)c2ccc(S(=O)(=O)N3CCCC3)cc2)o1 | -1 | · | 11 | -5 | · | ·
CCCC(=O)Nc1ccc2c(c1)OC[C@H](C)N(Cc1ccccc1)C[C@@H](C)[C@@H](OC)CN(C)C2=O | · | 3 | · | · | · | ·
CCC(CO)Nc1ncnc2c1cnn2-c1ccc(OC)cc1 (stereo unspecified) | 0 | 23 | -3 | 30* | 63* | 52*
Cc1c(O)ccc2c(CN3CCN(CCO)CC3)cc(=O)oc12 | 0 | · | 14 | 74* | 69* | 63*
SMILES | Vc quorum ag | BioA inh | GDH-TPI counter-1 | Mtb FBA inh | Mtb FBA inh conf | GDH-TPI counter-2 | others
Cc1ccc(S(=O)(=O)/N=C2/NC(=O)/C(=C\c3ccco3)S2)cc1 | i | -2 | 22 | 0 | · | ·
COC(=O)C[C@@H]1CC[C@@H]2[C@H](COc3ccc(NC(=O)c4ccccc4)cc3C(=O)N2C)O1 | · | 0 | · | · | · | ·
CC1(C)Cc2c(C#N)c(SCCO)nc(N3CCOCC3)c2CO1 | i | 1 | 5 | 1 | · | ·
O=C(c1ccccn1)N1C[C@@H]2[C@H](c3ccccc31)[C@@H](CO)N2C(=O)C1CCCCC1 | · | -3 | · | · | · | ·
O=C(c1cc(COc2cccc3cnccc23)on1)N1CCCC(CCCO)C1 (stereo unspecified) | 0 | -6 | 4 | 30* | 192* | 132*
Cc1ccccc1CNC(=O)C1CCCN(c2nnc(C)c3c(C)n(-c4ccccc4)nc23)C1 (stereo unspecified) | -2 | 0 | 1 | 28* | 111* | 105*
O=C(CC1Sc2ccccc2NC1=O)OCc1cc(=O)oc2cc(O)ccc12 (stereo unspecified) | i | · | 21 | 35* | 91* | 80*
Clc1ccc(-c2nc3cnccn3c2Nc2ccc3c(c2)OCO3)cc1 | 0 | 12 | 10 | 4 | · | ·
Cc1nc2c(cc1N)nc(C)n2Cc1ccccc1 | i | 3 | 0 | 99* | 20 | 3 | GDH-TPI dose=1.2*
COc1ccc(S(=O)(=O)Nc2ccc3c(c2)C(=O)N([C@@H](C)CO)C[C@H](C)[C@H](CN(C)S(=O)(=O)c2cccs2)OCCCC[C@@H](C)O3)cc1 | · | 2 | · | · | · | ·
CSc1nccc(Oc2ccccc2Cl)n1 | 1 | 0 | -4 | 110* | 13 | 8 | GDH-TPI dose=>10
C[C@H](CO)N1C[C@H](C)[C@H](CN(C)Cc2ccccc2)Oc2ccc(NC(=O)Nc3ccc4c(c3)OCO4)cc2CC1=O | · | 23 | · | · | · | ·
COc1cccc(C(=O)Nc2ccc3c(c2)C(=O)N(C)[C@@H]2CC[C@H](CC(=O)NCc4ccccc4F)O[C@H]2CO3)c1 | · | -2 | · | · | · | ·
CCCC(=O)Nc1ccc2c(c1)nc1n2CCN(C2CCCCC2)C1 | i | · | 5 | 63* | 194* | 178*
Nc1nc2n(n1)C(c1cccs1)CC(c1ccc(Br)cc1)N2 (stereo unspecified) | -3 | i | 8 | 48* | 16 | 9 | GDH-TPI dose=7.8*
C[C@H](CO)N1C[C@H](C)[C@@H](CN(C)C(=O)C2CCOCC2)Oc2cc(C#Cc3ccncc3)ccc2S1(=O)=O | · | 0 | · | · | · | ·
CC(C)NC(=O)N[C@H]1CC[C@H](CCNC(=O)C2CCC2)O[C@@H]1CO | · | 4 | · | · | · | ·
CNC[C@H]1Oc2c(NS(=O)(=O)c3ccc(C)cc3)cccc2C(=O)N([C@@H](C)CO)C[C@@H]1C | · | -1 | · | · | · | ·
c1ccc(-n2c(-c3cccs3)nc3nc4ccccc4nc32)cc1 | 0 | · | 1 | 96* | + | +
CCOc1ccc(/C(O)=C2/C(=O)C(=O)N(CCOCCO)C2c2ccc(F)cc2)cc1 (stereo unspecified) | i | 0 | 12 | 0 | · | ·
CCOc1ccc2nc(C)cc(C(=O)O)c2c1 | -7 | 0 | 12 | 87* | 74* | 51*
C[C@@H]1CCCCO[C@H](CN(C)Cc2ccc(Cl)c(Cl)c2)[C@@H](C)CN([C@@H](C)CO)C(=O)c2cc(NS(C)(=O)=O)ccc2O1 | · | 2 | · | · | · | ·
Cc1ccc2[nH]c3c(N4CCOCC4)ncnc3c2c1 | -1 | 2 | 21 | 82* | 178* | 145*
CN1CCCCN2[C@H](CO)[C@@H](c3ccc(-c4ccc(F)cc4)cc3)[C@@H]2C1 | · | -1 | · | · | · | ·
COc1ccc(-c2nc3c(c(=O)[nH]c(=O)n3Cc3ccccc3)n2Cc2ccccc2)cc1 | 0 | -3 | 5 | 3 | · | ·
